Source: PubChem BioAssay (NCI)
About 83,000 compounds went through this panel and 20% of them were active in at least one assay; those are over-represented in the sample as a whole.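 Interpretation: 100, growth as untreated; towards 0, rising growth inhibition; 0, no net growth; 0 to -100, cell death. Compounds scoring below 10 were considered active.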 Values without a mark were called inactive. Activity calls are given as the source filed them.

The molecules below were run on KM12 colon (assay: NCI-60 one-dose screen, 48 h (100 = growth as untreated, 0 = no growth, -100 = all killed)). Conditions: 10 µM unless noted.

Compound	growth
Cn1c(=O)cc2c3c(c(NCCCO)ccc31)C(=O)c1ccccc1-2	42.7%
O=C(OC(CO)C(=O)NC12CC3CC(CC(C3)C1)C2)c1ccc(Cl)cc1 (centres undefined)	111%
N#Cc1nc(-c2ccc(F)cc2)oc1S(=O)(=O)N1CCCCC1	99.1%
COC1/C=C/OC2(C)Oc3c(C)c(O)c4c(O)c(c(/C=N/Nc5ccc([N+](=O)[O-])cc5[N+](=O)[O-])c(O)c4c3C2=O)NC(=O)C(C)=C/C=C/C(C)C(O)C(C)C(O)C(C)C(OC(C)=O)C1C (centres undefined)	9.93% (active)
O=C1c2c(c3c4ccccc4[nH]c3c3ccc4ccccc4c23)C(=O)N1CCN1CCOCC1	36.4%
NC(=O)c1cc(I)ccc1NC(=O)/C=C/c1ccccc1	8.98% (active)
COC(=O)c1c2c(c(C)[n+]([O-])c1C)C(=O)C(NCc1cccc(OC)c1)=CC2=O	22%
COc1ccc(CNc2c3ccccc3nc3ccccc23)cc1	33.2%
N=C(N)c1ccc(-c2ccc(-c3ccc(Cl)c(Cl)c3)s2)nc1	-74.6% (active)
Nc1c(C(=O)Nc2ccccc2F)sc2nc3c(cc12)CCCC3	27.6%
Cc1ccc2c(n1)C(=O)C(Br)=C(C1CCCC1)C2=O	99.6%
N#CC1=C(N)Oc2c(sc3c(Br)cccc23)C1c1ccc(Cl)cc1 (centres undefined)	26.4%
COc1ccc(/C=C(\C#N)n2nnc3cc(F)c(F)cc32)cc1	34%
COc1cc(NS(=O)(=O)c2ccc(-c3cnc(C4CC4)o3)cc2)ccc1F	20.7%
